Assay results taken from PubChem BioAssay (NCATS).
Inconclusive results are not listed. Calls of active or inactive are those of the source.

Tested on: not listed separately
Experiment: qHTS assay for small molecule antagonists of retinoid X receptor alpha signaling (AID 588546; active = well fitted inhibition curve with a large enough effect in the signal ratio, with a control signal flat, not every such curve was filed as active; the % refers to the signal ratio;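 also: cells stimulated with 9-cis-retinoic acid as agonist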)
Settings: HEK293T RXRa-UAS-bla, beta-lactamase ratio, antagonist mode; measured here: W530 green channel, cytotoxicity proxy
Summary of the method: (§1)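 Beta-lactamase reporter inhibition, read as CCF4 fluorescence ratio (ex 405, em 460/530 nm) after 2 h at RT. HEK293T UAS-bla cells, 2500/well, were stimulated with 9-cis-RA at 500 or 100 nM final alongside test compound for 18 h at 37 C.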
% is scaled to controls: 0 for no effect and ±100 for the full control effect.

| SMILES | max response |
| --- | --- |
| CNc1nc(=O)n(C2CCCCC2)c(=O)n1C | -10.4% |
| CCCCCCCC[Si](Cl)(Cl)Cl | -3.5% |
| CCCCCCCOC(=O)c1ccccc1C(=O)OCCCCCCC | -8.81% |
| C=Cc1ccc(P(c2ccccc2)c2ccccc2)cc1 | -0.204% |
| CCCCCCCCCCCCCCCCCCN | -8.83% |
| CC(=O)N(CCN(C(C)=O)C(C)=O)C(C)=O | -2.01% |
| CCCC/C=C\CCCCCCCCO | -4.18% |
| Nc1cc(Cl)nc(C(=O)O)c1Cl | -11.4% |
| C[Si](Cl)(Cl)[Si](C)(Cl)Cl | -10.7% |
| CCCCCCCCCc1ccccc1 | -10.2% |
| CS/C(=N\O)C(=O)N(C)C | 0.656% |
| C[Si](Cl)(Cl)c1ccccc1 | -2.11% |
| COC(=O)c1c(Cl)nn(C)c1S(=O)(=O)NC(=O)Nc1nc(OC)cc(OC)n1 | -1.74% |
| CC1(C)CC(NCCCCCCNC2CC(C)(C)NC(C)(C)C2)CC(C)(C)N1 | -10.1% |
| Cc1ccc(C(=O)c2ccccc2)cc1 | 9.26% |

Molecular target: Retinoic acid receptor RXR-alpha (Homo sapiens) (UniProt P19793)
Sequence (P19793 whole entry, looked up): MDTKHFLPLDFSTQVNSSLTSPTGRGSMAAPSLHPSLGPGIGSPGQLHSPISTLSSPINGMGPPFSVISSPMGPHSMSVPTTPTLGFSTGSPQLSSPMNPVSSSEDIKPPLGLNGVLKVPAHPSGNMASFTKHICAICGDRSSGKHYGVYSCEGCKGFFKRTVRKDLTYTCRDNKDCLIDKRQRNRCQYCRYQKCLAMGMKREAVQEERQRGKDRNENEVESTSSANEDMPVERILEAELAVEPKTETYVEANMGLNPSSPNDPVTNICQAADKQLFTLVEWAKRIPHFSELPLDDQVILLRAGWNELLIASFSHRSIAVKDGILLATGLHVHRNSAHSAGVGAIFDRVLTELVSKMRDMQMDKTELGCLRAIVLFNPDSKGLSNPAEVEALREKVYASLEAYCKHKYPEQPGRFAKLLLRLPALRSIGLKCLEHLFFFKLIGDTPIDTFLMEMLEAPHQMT
Experiment: as above
Settings: HEK293T RXRa-UAS-bla, beta-lactamase ratio, antagonist mode
Summary of the method: as §1

| SMILES | max response |
| --- | --- |
| CNc1nc(=O)n(C2CCCCC2)c(=O)n1C | 4.07% (inactive) |
| CCCCCCCC[Si](Cl)(Cl)Cl | -13.9% (inactive) |
| CCCCCCCOC(=O)c1ccccc1C(=O)OCCCCCCC | 5.05% (inactive) |
| C=Cc1ccc(P(c2ccccc2)c2ccccc2)cc1 | 3.02% (inactive) |
| CCCCCCCCCCCCCCCCCCN | 4.01% (inactive) |
| CC(=O)N(CCN(C(C)=O)C(C)=O)C(C)=O | -5.17% (inactive) |
| CCCC/C=C\CCCCCCCCO | -9.15% (inactive) |
| Nc1cc(Cl)nc(C(=O)O)c1Cl | -3.66% (inactive) |
| C[Si](Cl)(Cl)[Si](C)(Cl)Cl | -4.71% (inactive) |
| CCCCCCCCCc1ccccc1 | 2.35% (inactive) |
| CS/C(=N\O)C(=O)N(C)C | -15.6% (inactive) |
| C[Si](Cl)(Cl)c1ccccc1 | -4.88% (inactive) |
| COC(=O)c1c(Cl)nn(C)c1S(=O)(=O)NC(=O)Nc1nc(OC)cc(OC)n1 | -14.3% (inactive) |
| CC1(C)CC(NCCCCCCNC2CC(C)(C)NC(C)(C)C2)CC(C)(C)N1 | 2.64% (inactive) |
| Cc1ccc(C(=O)c2ccccc2)cc1 | -15.9% (inactive) |

Molecular target: Thyroid hormone receptor beta (Homo sapiens) (UniProt P10828)
Sequence (P10828 whole entry, looked up): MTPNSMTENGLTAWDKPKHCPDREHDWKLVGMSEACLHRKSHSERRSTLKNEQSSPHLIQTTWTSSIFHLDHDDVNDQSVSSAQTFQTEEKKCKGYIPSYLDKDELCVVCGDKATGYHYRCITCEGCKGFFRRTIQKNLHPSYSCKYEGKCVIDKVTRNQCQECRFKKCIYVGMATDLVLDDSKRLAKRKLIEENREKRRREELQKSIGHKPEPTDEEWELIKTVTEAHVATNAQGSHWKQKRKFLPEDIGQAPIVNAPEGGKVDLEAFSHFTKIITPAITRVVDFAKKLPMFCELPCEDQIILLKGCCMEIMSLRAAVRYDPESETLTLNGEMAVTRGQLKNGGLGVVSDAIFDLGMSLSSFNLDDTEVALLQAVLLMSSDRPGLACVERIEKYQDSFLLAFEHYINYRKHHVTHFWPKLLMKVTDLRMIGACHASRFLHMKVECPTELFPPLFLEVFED
Experiment: qHTS assay for small molecule antagonists of thyroid hormone receptor beta signaling (AID 588547; active = well fitted inhibition curve with a large enough effect in the signal ratio, with a control signal flat, not every such curve was filed as active; the % refers to the signal ratio;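 also: cells stimulated with 0.4 nM T3 agonist during compound exposure; series mostly up to about 77 µM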)
Settings: TR-UAS-bla HEK293, beta-lactamase ratio, antagonist mode, 18 h
Summary of the method: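 TR-UAS-bla GripTite HEK293 cells in 2% charcoal/dextran FBS medium; compounds 0.59 nM to 92 uM with T3 at 0.4nM final, 18 h at 37 C. Beta-lactamase read by CCF4 fluorescence (460/530 nm); Hill fits gave IC50 and efficacy.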

| SMILES | activity change % (negative = inhibition) |
| --- | --- |
| CCCCCCCC[Si](Cl)(Cl)Cl | -0.14% (inactive) |
| C=Cc1ccc(P(c2ccccc2)c2ccccc2)cc1 | 9.12% (inactive) |
| CCCCCCCCCCCCCCCCCCN | 13% (inactive) |
| CC(=O)N(CCN(C(C)=O)C(C)=O)C(C)=O | -8.71% (inactive) |
| CCCC/C=C\CCCCCCCCO | 3.63% (inactive) |
| Nc1cc(Cl)nc(C(=O)O)c1Cl | 12% (inactive) |
| C[Si](Cl)(Cl)[Si](C)(Cl)Cl | 3.73% (inactive) |
| CCCCCCCCCc1ccccc1 | 0.977% (inactive) |
| CS/C(=N\O)C(=O)N(C)C | -12.9% (inactive) |
| COC(=O)c1c(Cl)nn(C)c1S(=O)(=O)NC(=O)Nc1nc(OC)cc(OC)n1 | -5.79% (inactive) |
| CC1(C)CC(NCCCCCCNC2CC(C)(C)NC(C)(C)C2)CC(C)(C)N1 | -26.6% (inactive) |
| Cc1ccc(C(=O)c2ccccc2)cc1 | -19.1% (inactive) |
